Source: ChEMBL document CHEMBL4513216, “Probing the Open Global Health Chemical Diversity Library for Multistage-Active Starting Points for Next-Generation Antimalarials” (ACS Infect Dis, 2020)
Screen size: about 69,000 compounds; about 8,600 (12%) showed an effect of 50% or more. This excerpt belongs to a sample that is enriched for strong results.

Each molecule was assayed on Plasmodium berghei (assay: Screen against P. berghei liver stage (PbLuc), transformed with Luciferase, at 10uM). Conditions: tested at 10 uM.
Type: functional, HepG2

SMILES	INHIBITION
CCc1ccc(CC(=O)N2CCN(c3nccn3C)CC2)cc1	27%
Cc1nc2[nH]cc(C(=O)N3CCCCC3c3ccc(F)cc3)c(=O)n2n1 (centres undefined)	57.1%
Cc1cc(Nc2ccc(F)cn2)cc(C2CCN(Cc3ncc[nH]3)C2)n1 (centres undefined)	42.6%
CNc1nc2cn(CCc3ccc(Cl)cc3)c(=O)c-2c[nH]1	-15.5%
COCC(=O)N1CC[C@H]2[C@H]1CCN2CC(C)C	52.6%
Cn1c(SCC(N)=O)nnc1-c1csc2c1CCCC2	-21.8%
CCn1ccc(-c2cc(NCCCOc3cccc(C)c3)nc(C)n2)n1	75.9%
Nc1nccc(N2CCC(c3cc(Cc4ccccc4)n[nH]3)CC2)n1	78.8%
CN(C)C(=O)c1cc2c(s1)CCN(C(=O)CCCN1CCCCC1)C2	71.5%
Cn1c(=O)n(C)c2nc(Cl)c(CC(=O)c3ccccc3)n2c1=O	-6.47%
CCN(C)C(=O)c1cccc(S(=O)(=O)NCCc2csc(N)n2)c1	48%
CN(CCCO)c1nc(-c2ccc(C(N)=O)cc2)nc2c1CCNC2	-3.3%
COc1ccc(C(=O)N2CCCC3(CCCC(=O)N3C)C2)cc1 (centres undefined)	24.8%
CCCc1nc(CNC2(c3nccs3)CCCC2)cs1	-15.4%
CSc1nnc(CNC(=O)Nc2ccccc2F)n1C	31.7%
CCc1nc(CN2CCCN(C(=O)CC(C)OC)CC2)cs1 (centres undefined)	43.3%
CN1CCCN(C(=O)c2cnsn2)c2cc(F)ccc21	7.77%
CCN(CC)S(=O)(=O)NCc1ccc(-c2ccc(C(N)=O)c(C)n2)cc1	-5.8%
CSc1ccc(C2CC(=O)Nc3c2c(=O)[nH]n3C(C)C)cc1 (centres undefined)	19.8%
CC(C)n1ncc2cc(NC(=O)N3CCC(N4CCCC4)C3)cnc21 (centres undefined)	53.3%
Cc1cncc(C2CCCN(C(=O)c3c[nH]c(=O)[nH]c3=O)C2)n1 (centres undefined)	11%
CC(C)OCCCNC(=O)CS(=O)(=O)Cc1cccc(Cl)c1	-63.3%
Cc1nc(C2(NCC(=O)NCCc3cccs3)CCCC2)no1	-81.3%

SMILES	INHIBITION
c1ccc2nc(N3CCOC(Cn4cccn4)C3)cnc2c1 (centres undefined)	-34%
Cc1c(CCC(=O)Nc2ccc(Br)cn2)cnn1C	15.2%
CC1COCCN1C(=O)COc1cccc(Oc2ccccn2)c1 (centres undefined)	-20.6%
CCC[C@H]1CN(c2cncc(C(=O)N(C)C)n2)C[C@@H]1N(C)C	33.7%
NC(=O)CN(Cc1ncc(-c2ccc(Cl)cc2)o1)C1CCCC1	-46.6%
Cc1ccc(CN2CCN(C(=O)c3ccc(Br)o3)CC2)cc1	92.8%
COCCc1ncc(CNC2(c3ccc(Cl)cc3Cl)CC2)cn1	34%
CC1(C)Cc2nc(C(C)(C)C)ncc2C(NC(=O)C2(N)CC2)C1 (centres undefined)	-10.9%
CCCNC(=O)CCOc1cccc(F)c1	14.465%
C[C@]1(O)CCN(Cc2c[nH]cn2)C[C@@H]1Oc1cccc(F)c1	32.3%
FC(F)(F)COCCN1CCc2cncnc2C1	64%
O=C(CN1CCCC1)N1CCCC1c1nc(O)cc(-c2ccccn2)n1 (centres undefined)	-1.85%
Cc1nn(C)c2c(NCc3ccc(F)cc3)nc(C3CC3)nc12	56.9%
CNc1snc(C)c1C(=O)N1CCCC(n2ccnc2C)C1 (centres undefined)	37.9%
O=C(c1cccc2ncccc12)N1CCCC(n2ccnc2)C1 (centres undefined)	27.72%
CCN1CCCC1CNCc1cc2ccccc2[nH]c1=O (centres undefined)	-61.5%
N#Cc1cc2c(nc1SCc1cc(O)nc(O)n1)CCCC2	32.3%
CC(=O)c1cc(CN2C[C@@H]3CC[C@H]2CN(S(C)(=O)=O)C3)cs1	-52.2%
COc1ccccc1OC1CCN(Cc2cccnc2)CC1	5.91%
CC(NC(=O)NCCCO)c1ccc2c(c1)NC(=O)CO2 (centres undefined)	-11.4%
NC(=O)c1cccc(C(=O)N2CCCC(n3ccnc3)C2)c1 (centres undefined)	-31.5%
Cn1nnnc1SC1CCCN(c2cccc(F)c2)C1=O (centres undefined)	-12.4%
Cc1ccc(CN2CCc3ncnc(C4CCOC4)c3CC2)s1 (centres undefined)	-31.6%

SMILES	INHIBITION
Cc1ncc(-c2ccnc(SCCN(C)C)n2)c(-c2ccco2)n1	70.8%
COCC(=O)N1CCN(c2ccc(C(=O)OC)cc2)CC1C (centres undefined)	-31.4%
CC(=O)Nc1cccc(OCCNC(=O)N(C)Cc2ccco2)c1	-52.9%
Cc1ccc(NC(=O)N2CCCC(O)C2)c(Br)c1 (centres undefined)	-86.5%
CNC(=O)CN1CCOCC2(CCCN(Cc3ccoc3)C2)C1 (centres undefined)	-2.35%
CC(C)NC(=O)N1CCC2(CC1)NC(=O)CC2c1ccncc1 (centres undefined)	-3.51%
Cc1ocnc1C(=O)N(C)[C@@H]1CC[C@@H](n2ccnc2C)[C@@H]1O	45.9%
O=C(c1cc2c([nH]c1=O)CCC2)N1CCCC1c1ccc(F)cc1 (centres undefined)	20.6%
CC(C)c1nc(CN2CCOC(Cn3cncn3)C2)no1 (centres undefined)	-15.5%
CCNC(=O)NC(=O)C(C)N(C)CCOc1ccccc1C (centres undefined)	73.3%
Cc1ccc2ncn(C(C)Cn3cccn3)c(=O)c2c1 (centres undefined)	3.82%
Cc1cnn(CCNCC(=O)NCCOc2ccc(F)cc2)c1	45.7%
CC(C)CN1CCC(N2CCC(C(=O)N(C)C)CC2)CC1	18.6%
Cc1cc2n(n1)[C@@H](C(F)(F)F)C[C@@H](C1CCN(C(=O)C3CC3)CC1)N2	-4.51%
COCC1CCCCN1C(=O)c1cc(Cn2ccc3ccccc32)[nH]n1 (centres undefined)	-14.9%
COCCN(C/C=C/c1ccccc1)Cc1ccccn1	27.8%
COc1ccccc1OCCc1cc(C2CCNC2)n[nH]1 (centres undefined)	41.2%
CS(=O)(=O)N1C[C@H]2CC[C@@H](C1)N(C/C=C/c1ccc(F)cc1)C2	31.7%
Cc1cc(C(N)=O)c2c(Br)cccc2n1	53.2%
CCOc1ccc(C(=O)CCC(=O)NCc2csc(N)n2)cc1C	56.1%
Cc1ccsc1C(=O)N1CCc2ncc(CN(C)C)n2CC1	62.9%
CC(C)(NC(=O)c1ccc(-c2ccc(F)cc2)s1)C(N)=O	4.12%
Cc1c(C(C)Nc2ncnc3sccc23)cnn1C (centres undefined)	55.5%
